For 40 compounds, fold change results are on record in PubChem BioAssay AID1611 (NINDS Approved Drug Screening Program, 2009).

This test is described as follows: inducers of human heat shock response, cell-based, HSE luciferase (AID 1611). The note with it: human cells, HSE-luciferase heat shock reporter; stronger effect = higher value.
For the compound `O=C(O)C1=CCNCC1`, the fold change turned out to be 1.18.

On to `NC(N)=NC(N)=Nc1ccccc1`, for which the fold change came out at 0.95.

On to `CCCCOc1ccc(CC(=O)NO)cc1`, for which the fold change was found to be 0.79.

For `CC(C)CC1NC(=O)CNC1=O` (stereo not given), the fold change is 0.55.

Consider `COC(=O)C1=C(C)NC(C)=C(C(=O)OC)C1c1ccccc1[N+](=O)[O-]`, for which the fold change was found to be 1.12.

`CCN(CC)C(=O)c1cccc(C)c1`: the fold change worked out at 0.91.

On to `NC[C@@H]1O[C@H](O[C@@H]2[C@@H](CO)OC(O[C@@H]3[C@@H](O)[C@H](N)C[C@H](N)[C@H]3OC3O[C@H](CN)[C@@H](O)[C@H](O)[C@H]3N)[C@@H]2O)[C@H](N)[C@@H](O)[C@@H]1O` (stereo not given in full), for which the fold change was determined as 0.96.

For `c1ccc(CN(CC2=NCCN2)c2ccccc2)cc1`, the fold change was determined as 1.78.

For `NCCCC(N)CC(=O)NCC1NC(=O)C(CO)NC(=O)C(N)CNC(=O)C(C2CCN=C(N)N2)NC(=O)/C(=C/NC(N)=O)NC1=O` (stereo not given), the fold change stood at 0.59.

Consider `O=C(C1CCCCC1)N1CC(=O)N2CCc3ccccc3C2C1` (stereo not given), for which the fold change worked out at 1.17.

Consider `CCCCc1oc2ccccc2c1C(=O)c1cc(I)c(OCCN(CC)CC)c(I)c1`, for which the fold change turned out to be 0.84.

As to `Cc1nnc(SCC2=C(C(=O)O)N3C(=O)[C@@H](NC(=O)Cn4cnnn4)[C@H]3SC2)s1`, the fold change came to 0.8.

On to `CC(=O)[C@@]1(O)CCC2C3C[C@H](C)C4=CC(=O)C=CC4(C)[C@@]3(F)[C@@H](O)C[C@@]21C` (stereo not given in full), for which the fold change came to 1.43.

As for `COc1ccc(CCN2CCC(Nc3nc4ccccc4n3Cc3ccc(F)cc3)CC2)cc1`, the fold change turned out to be 1.64.

Turning to `NNC(=O)c1ccncc1`, the fold change is 0.48.

Consider `N=c1nc(N2CCCCC2)cc(N)n1O`, for which the fold change was 0.77.

`Cc1cc(-c2ccccc2)nnc1NCCN1CCOCC1`: the fold change amounted to 0.98.

In the case of `CC[C@H](C)C(=O)O[C@H]1CCC=C2C=C[C@H](C)C(CCC3C[C@@H](O)CC(=O)O3)[C@H]21` (stereo not given in full), the fold change came out at 1.15.

Turning to `CN1CCN(C(c2ccccc2)c2ccc(Cl)cc2)CC1` (stereo not given), the fold change stood at 1.12.

As for `O=C(O)c1ccccc1OP(=O)(O)O`, the fold change is 1.04.

With `CN1CCN(CC(=O)N2c3ccccc3C(=O)Nc3cccnc32)CC1`, the fold change was 1.06.

As for `Cc1ccc(C(=O)C(C)CN2CCCCC2)cc1` (stereo not given), the fold change stood at 0.93.

As for `Cn1c(=O)[nH]c2ncn(C)c2c1=O`, the fold change amounted to 1.88.

With `CNCCC=C1c2ccccc2CCc2ccccc21`, the fold change is 1.45.

For `CN(C)C(=O)C(CCN1CCC(O)(c2ccc(Cl)cc2)CC1)(c1ccccc1)c1ccccc1`, the fold change was 1.52.

As for `O=C(OCC(O)CO)c1ccccc1Nc1ccnc2cc(Cl)ccc12` (stereo not given), the fold change came out at 0.5.

Regarding `NC(=O)c1cnccn1`, the fold change turned out to be 1.78.

With `CCn1cc(C(=O)O)c(=O)c2cc(F)c(N3CCNCC3)cc21`, the fold change amounted to 1.06.

In the case of `CN(C)CC/C=C1\c2ccccc2Sc2ccc(Cl)cc21`, the fold change worked out at 1.34.

Regarding `CO[C@]12C[C@@H](COC(=O)c3cncc(Br)c3)CN(C)[C@@H]1Cc1cn(C)c3cccc2c13`, the fold change amounted to 0.91.

Consider `NC(N)=NC(=O)c1nc(Cl)c(N)nc1N`, for which the fold change was 0.89.

`COc1cccc(OC)c1C(=O)N[C@@H]1C(=O)N2[C@@H]1SC(C)(C)[C@@H]2C(=O)O`: the fold change is 0.82.

For the compound `OCC(O)CN1CCN(c2ccccc2)CC1` (stereo not given), the fold change came out at 0.82.

For `CN(C)c1ccc(C(=C2C=CC(=[N+](C)C)C=C2)c2ccc(N(C)C)cc2)cc1`, the fold change amounted to 1.22.

Regarding `CCCCCCCCCCCCCCCC(=O)OC/C=C(C)/C=C/C=C(C)/C=C/C1=C(C)CCCC1(C)C`, the fold change stood at 1.08.

On to `CCN(CC)CCCC(C)Nc1c2ccc(Cl)cc2nc2ccc(OC)cc12` (stereo not given), for which the fold change worked out at 0.97.

Regarding `O=C1c2ccc(O)c(O)c2C(=O)c2c(O)ccc(O)c21`, the fold change was 0.67.

Take `CO[C@@H]1[C@@H](OC(N)=O)[C@@H](O)[C@H](Oc2ccc3c(O)c(NC(=O)c4ccc(O)c(CC=C(C)C)c4)c(=O)oc3c2C)OC1(C)C`: the fold change worked out at 1.06.

As to `CC1(C)S[C@@H]2C(N3C(=O)[C@@H](c4ccccc4)NC3(C)C)C(=O)N2[C@H]1C(=O)O` (stereo not given in full), the fold change came to 1.12.

For the compound `CC(Cc1cccc(C(F)(F)F)c1)NCCOC(=O)c1ccccc1` (stereo not given), the fold change came out at 1.03.
